Screening data from PubChem BioAssay.
Most compounds without a hit are left out; they make up all but 2.3% or so of the library.
M1 antag – human CHRM1 antagonism | CHO-K1 hM1, Fluo-8 calcium fluorescence, ACh EC80 antagonist | P11229 | inhibition, % at 3 µM | 1.3% of 360,000 active;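 active = percent inhibition above its own plate's cutoff, namely the mean of that plate's compound wells plus 3 SD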;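 also: peak over basal fluorescence ratio during 140 s after agonist addition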
Target sequence (P11229 whole entry, looked up): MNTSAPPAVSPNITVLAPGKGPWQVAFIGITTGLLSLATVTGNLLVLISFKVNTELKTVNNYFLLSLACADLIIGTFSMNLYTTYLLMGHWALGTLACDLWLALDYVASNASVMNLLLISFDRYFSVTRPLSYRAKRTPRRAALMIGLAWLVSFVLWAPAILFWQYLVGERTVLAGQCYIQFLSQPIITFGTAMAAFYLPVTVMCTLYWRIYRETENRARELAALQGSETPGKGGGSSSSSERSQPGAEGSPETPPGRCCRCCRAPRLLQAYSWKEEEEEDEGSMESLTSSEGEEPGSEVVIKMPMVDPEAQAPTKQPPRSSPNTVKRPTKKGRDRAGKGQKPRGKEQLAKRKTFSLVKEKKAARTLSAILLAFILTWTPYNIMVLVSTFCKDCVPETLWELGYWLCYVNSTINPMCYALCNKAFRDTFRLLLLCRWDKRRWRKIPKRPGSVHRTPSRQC
M1 PAM – positive allosteric modulators of human M1 muscarinic receptor; 0.088% of 360,000 active; activation, % at 3 µM; CHO-K1 hM1, Fluo-8 calcium fluorescence, ACh EC20; 0% = ACh EC20, 100% = maximal ACh; in the data active = activation above about 19%, passing the limit was not always enough
CHO-K1 Ca PAM – M1 PAM counterscreen hit in parental CHO-K1 cells | ATP EC20, Fluo-8 calcium fluorescence; 0% at ATP EC20, 100% at ATP max | activation, % at 3 µM | 0.02% of 360,000 active | AID 602247;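 active = activation above the run cutoff, the mean activation of all test compounds plus 3 SD, cut at about 40% in these data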;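 also: peak over basal fluorescence ratio in a 140 s read after ATP addition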
M1 ag parental – M1 agonist counterscreen hit in parental CHO-K1 cells | Fluo-8 calcium fluorescence; scaled to maximal ATP response, vehicle zero | activation, % at 3 µM | 0.48% of 360,000 active; in the data active = activation above about 15%;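 also: untransfected CHO-K1 host cells lacking M1 receptor as counterscreen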
CHRM1 agonist – activates human CHRM1 receptor | P11229 | CHO-K1 hM1, Fluo-8 calcium fluorescence, agonist mode; 0% DMSO, 100% acetylcholine EC100 | activation, % at 3 µM | 0.33% of 360,000 active | AID 588814;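 active = activation above the run's mean compound activation plus 3 SD, cut at about 16% in these data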;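 also: peak over basal fluorescence ratio within a 140 s kinetic read after compound addition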
CHO-K1 Ca antag – M1 antagonist counterscreen hit in parental CHO-K1 cells; inhibition, % at 3 µM; 0.6% of 360,000 active; ATP-induced calcium, Fluo-8 fluorescence;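 active = inhibition above a per-plate cutoff, the plate's mean sample inhibition plus 3 SD, cut at about 24% in these data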
Each line names hits and unclear results; the compound was inactive in the other large screens.

Cc1ccc(NC(=O)N(C2=NCC(C)S2)c2ccccc2)cc1 (centres undefined)	none
CCOC(=O)C1=C(COC(=O)[C@@H]2CCCN2S(=O)(=O)c2ccc(C)cc2)NC(=O)NC1C (some centres undefined)	none
O=C(Nc1cccc(F)c1)N1CCc2nc(NCc3cccc(Oc4ccccc4)c3)ncc2C1	none
O=C(CSc1nnc(COc2ccccc2F)n1-c1ccccc1)NC1CCS(=O)(=O)C1 (centres undefined)	CHO-K1 Ca antag 28
COCC(=O)N1CCN(c2nc3ccccc3o2)CC1	none
O=C(COC(=O)/C=C/c1cccc(F)c1)Nc1ccc(Cl)cn1	none
COc1cc(-c2cc(C(=O)Nc3ccccc3N3CCOCC3)c3ccccc3n2)cc(OC)c1OC	none
CCOC(=O)CC(NC(=O)Cc1ccc(F)cc1)c1ccccc1Cl (centres undefined)	none
COc1ccccc1C(=O)O/N=C1/CCCc2c1ccc(OC)c2[N+](=O)[O-]	none
CCOC(=O)C1CCC(CNCc2ccccc2C)CC1 (centres undefined)	M1 antag 53
CC(=O)c1ccc(OC2(C)CCN(Cc3ccc4ccccc4c3)C2)cc1 (centres undefined)	none
CC(C)NC(=O)c1ccc2c(c1)N(CC(=O)N1CCCC1)C(=O)C(C)(C)O2	none
Cc1cc(CSc2ccccc2)ccc1NC(=O)c1ccc(Cl)c([N+](=O)[O-])c1	CHO-K1 Ca antag 27.8
COc1ccccc1NC(=O)Nc1nc(C(C)(C)C)cs1	M1 ag parental 31
CCC(Oc1ccccc1)C(=O)Nc1ccc(S(=O)(=O)Nc2cc(C)on2)cc1 (centres undefined)	M1 PAM 29
CCc1nc(Cl)c(C#N)c2c1CCCC2	none
COCCNc1nc(NCc2ccccc2)nc2ccsc12	M1 antag 100, M1 ag parental 77, CHRM1 agonist 79, CHO-K1 Ca antag 95
Cc1ccc(C(=O)NNC(=O)c2cccc(C)c2)cc1	none
CC(=O)Nc1ccc(N/C(N)=N/c2nc(C)cc(C)n2)cc1	none
CCOC(=O)[C@H]1[C@H]2COc3cc(OC)ccc3[C@@H]2N2C(=O)N(c3cccc(F)c3)C(=O)[C@@]12C	none
CCOC(=O)C1(CCc2ccccc2)CCN(C(=O)C2CCOCC2)CC1	CHO-K1 Ca antag 25
Clc1ccc(SCCOCCN2CCOCC2)cc1	none
CCCCC1Cc2[nH]c(=S)[nH]c(=O)c2C(c2ccc(Cl)cc2)O1 (centres undefined)	none
CC(C)N=C1SC(CC(=O)Nc2ccccc2)C(=O)N1C(C)C (centres undefined)	M1 antag 26
O=C(C[n+]1cc(-c2ccccc2)n2c1CCC2)N1c2ccccc2Sc2ccccc21	M1 antag 99
CCC1CCCCN1S(=O)(=O)c1ccc(NC(=O)c2ccncc2)cc1 (centres undefined)	M1 antag 34, M1 ag parental 16
CC1(C)CC(=O)C(C=NCCN2CCOCC2)=C(O)C1	none
Cc1ccccc1NS(=O)(=O)c1ccc2c(c1)n(C)c(=O)n2C	M1 ag parental 15
CCOC(=O)N1CCC(NC(=O)C2CCCN(Cc3nc(-c4cccc(Cl)c4)oc3C)C2)CC1 (centres undefined)	M1 antag 37, CHO-K1 Ca antag 30
Cc1ccc(S(=O)(=O)N2CCN(c3nc(-c4cccs4)nc4ccccc34)CC2)cc1	none
Cc1ccc2nc(-c3ccccc3)cc(C(=O)NCCCn3ccnc3)c2c1	none
COc1ccc(CCNc2cc(C)nc3c(-c4ccccc4)cnn23)cc1OC	none
NC(=O)c1c(NC(=O)CN2CCOCC2)sc2c1CCC2	M1 PAM 25, CHRM1 agonist 18
C=CCN1C(=O)c2cccc3c(N4CCCCC4)ccc(c23)C1=O	none
CCCCCOCC1CC(C/C(C)=N/NC(N)=O)(C(=O)OCC)C(=O)O1 (centres undefined)	none
Cc1cc(Nc2ccc(Br)cc2F)n2nc(C)nc2n1	CHO-K1 Ca PAM 41
CCn1c(CNc2ccccc2Cl)nnc1SCCN1CCCCC1	M1 antag 51
O=C(NCc1n[nH]c(=S)n1-c1ccc(Br)cc1)c1cccs1	none
Cc1ccc(C(=O)NCCN2CCC(n3c(=O)[nH]c4ccccc43)CC2)cc1F	none (no result: M1 antag, M1 PAM, CHRM1 agonist)
CCOC(=O)C1CCCN(C(=O)C2c3ccccc3Oc3ccccc32)C1 (centres undefined)	M1 antag 35, M1 ag parental 20, CHRM1 agonist 79
Oc1ccc2ccccc2c1CN1CCN(C/C=C/c2ccccc2)CC1	M1 antag 77
CCN(CC)CC(=O)NN=C(c1ccccc1)c1ccccc1	M1 antag 27
COc1ccc(NC(=O)CN(C)C(=O)c2cc(-c3ccc(Cl)cc3)nc3ccccc23)cc1	none
Cc1ccc(C)c(NC(=S)/C(=C(\[O-])c2ccc(Cl)s2)[n+]2ccccc2)c1	M1 antag 23
CC(c1ccccc1C(O)(c1ccccc1)c1ccccc1)N(C)C (centres undefined)	M1 ag parental 23.3
Cc1ccc(C)c(SCC(=O)N(C)C2CCS(=O)(=O)C2)c1 (centres undefined)	none
O=C(OCCCN1CCCC1)C1(c2ccccc2)CCCC1	M1 antag 95.5
Cn1c(=O)c2c(nc(OC3CCCC3)n2C)n(C)c1=O	none
O=C(Nc1ccc(C(F)(F)F)cc1[N+](=O)[O-])O[C@H]1[C@H](Cc2ccccc2)NS(=O)(=O)[C@H]2C[C@@H]3C=C[C@]12O3	none
CC1(NC(=O)CCc2nc3ccccc3c(=O)[nH]2)CCS(=O)(=O)C1 (centres undefined)	none
O=C(CNC1CCCC1)Nc1ccc(S(=O)(=O)N2CCCCC2)cc1	none
Cc1cc(/C=C(/C#N)c2cccc(F)c2)c(C)n1-c1cccnc1	M1 antag 34
COc1cc2[nH]c(=O)n(CCC(=O)N3CC=C(c4ccccc4)CC3)c(=O)c2cc1OC	none
COc1ccc(NC(=O)Cn2nnc(C(=O)NCCc3ccccc3)c2N)cc1	M1 ag parental 19
O=C(CNC(=S)NC(=O)c1ccc(Cl)cc1)c1ccccc1	M1 PAM 32
CN(c1ccccc1)S(=O)(=O)c1cccc(NC(=O)c2ccc(Cl)c([N+](=O)[O-])c2)c1	M1 antag 37
CCNC(=O)C1CCCN(Cc2ccc(C(=O)OCC)cc2)CC1 (centres undefined)	M1 antag 64.6
Cc1ccnc(NS(=O)(=O)c2ccc(NC(=O)Cc3ccccc3)cc2)n1	CHO-K1 Ca antag 25.4
Cc1ccc(C)c(N2CCN(C(=O)C3CCCN(S(=O)(=O)c4cnc[nH]4)C3)CC2)c1 (centres undefined)	none
COC(=O)c1ccc(CSc2nnc(C)n2N)o1	none
CCCOc1ccc(C(=O)NNC(=S)NC(=O)c2cccs2)cc1	M1 antag 77.6, M1 ag parental 87.4, CHRM1 agonist 92.0, CHO-K1 Ca antag 44.1
